# L3MBTL1 inh = blocks human L3MBTL1. Potency, µM (titrated, usually from 57.1 µM), usual class: inhibitors. AID 485360. AlphaScreen L3MBTL1–H3K9me1 peptide binding. actives 0.66% (n = 230,000); further: nearly all actives have a fitted effect of over 60% in size
#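 L3MBTL1 50 nM + b-AHA-H3(1-15)K9me1 75 nM, 30 min RT; compound added, 30 min RT; streptavidin donor/Ni-chelate acceptor beads 10 ug/mL each final, 30 min RT dark; AlphaScreen read.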
# JMJD2A Tudor = JMJD2A Tudor domain (human) inhibition | AlphaScreen JMJD2A-Tudor / H3K4me3 peptide binding | Potency, µM (series often up to 114 µM), hits mostly inhibitors | AID 504339 | actives 4.4% (n = 390,000); further: nearly all actives have a fitted effect of over 50% in size
# BAZ2B block = inhibitors of human BAZ2B bromodomain; Q9UIF8; AlphaScreen BAZ2B-H3K14Ac peptide displacement; Potency, µM (top dose mostly 114 µM), usual class: inhibitors; actives 4.4% (n = 360,000); AID 504333; further: nearly all actives have a fitted effect of over 60% in size
#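 Inhibition is scored as reduced AlphaScreen emission. The BAZ2B/b-H3(5-23)K14Ac complex (50 nM each) in PBS pH 7.4, 0.01% Tween-20 meets compound (up to 110 uM) for 30 min at RT before bead addition.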
# GLS inh = blocks human kidney-isoform glutaminase activity; O94925; GLS enzymatic activity, qHTS titration; Potency, µM (series often up to 45.5 µM), actives largely listed as inhibitors; actives 0.21% (n = 410,000)
# Target sequence (O94925 whole entry, looked up, canonical isoform): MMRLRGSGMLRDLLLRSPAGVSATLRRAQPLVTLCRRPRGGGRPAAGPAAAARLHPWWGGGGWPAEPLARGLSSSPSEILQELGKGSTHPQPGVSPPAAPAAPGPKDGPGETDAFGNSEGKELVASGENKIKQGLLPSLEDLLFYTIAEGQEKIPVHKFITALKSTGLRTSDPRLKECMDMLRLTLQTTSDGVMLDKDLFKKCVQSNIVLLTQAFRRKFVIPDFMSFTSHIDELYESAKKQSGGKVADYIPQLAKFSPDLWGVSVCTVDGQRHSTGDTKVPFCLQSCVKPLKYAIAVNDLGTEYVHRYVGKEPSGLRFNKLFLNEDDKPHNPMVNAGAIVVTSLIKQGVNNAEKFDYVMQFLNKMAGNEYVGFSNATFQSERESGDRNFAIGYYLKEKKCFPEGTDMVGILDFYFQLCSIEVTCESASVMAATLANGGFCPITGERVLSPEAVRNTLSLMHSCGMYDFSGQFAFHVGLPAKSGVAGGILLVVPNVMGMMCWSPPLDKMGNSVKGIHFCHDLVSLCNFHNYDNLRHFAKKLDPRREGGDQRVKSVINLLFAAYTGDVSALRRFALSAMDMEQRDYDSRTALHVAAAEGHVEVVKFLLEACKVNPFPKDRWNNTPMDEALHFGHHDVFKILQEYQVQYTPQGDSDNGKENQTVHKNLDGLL
#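 Assay buffer: 45 mM KH2PO4 pH 8.2, 0.02% Tween-20. hKGA acts on L-glutamine (1 mM solution added); product glutamate is reported by an oxidase/peroxidase Amplex Red coupling, with fluorescence taken at baseline and 30 min.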
# G9a inh = G9a (human) methyltransferase inhibition; Q96KQ7; G9a H3K9 monomethylation, AlphaScreen, 2 h; Potency, µM (highest dose often 102 µM), hits mostly inhibitors; actives 8.8% (n = 350,000); AID 504332; further: nearly all actives have a fitted effect of over 75% in size
#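 Enzyme 20 nM + cpd, 15 min RT; add b-H3K9 pep 500 nM / SAM 20 uM; 2 h RT; anti-H3K9me1 Ab 0.5 ug/mL + SA donor / anti-rabbit acceptor beads 20 ug/mL each, 10 min; AlphaScreen read.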
# HP1b chromo inh = inhibitors of HP1-beta chromodomain binding to methylated histone tails. actives 0.56% (n = 390,000). Potency, µM (titrated, usually from 114 µM), most hits filed as inhibitors. AlphaScreen HP1-beta / biotin-H3K9me3 peptide binding; further: nearly all actives have a fitted effect of over 70% in size
#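 AlphaScreen: HP1-beta (50 nM) preformed 30 min with biotin-H3(1-18)K9me3 peptide (50 nM) in PBS pH 7.4, 0.01% Tween-20. Compound added for 30 min at RT, then streptavidin donor/nickel chelate acceptor beads (10 ug/mL) for 30 min.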
# Hits are given with their value; 0 = inactive; ? = inconclusive; - = not tested or not shown; ! = not confirmed by another sample; [ ] = remark or other dose. Compounds with a hit are over-represented: about 10% of the library has one in this group of screens. The call rests on the fitted dose curve; in most records, active means well fitted curve in the direction sought with a large enough effect; inconclusive means small, poorly fitted or top-dose-only effect, or another doubt; inactive means no such curve, though single readings can be large; an effect the other way counts as inactive or inconclusive.
SMILES,L3MBTL1 inh,JMJD2A Tudor,BAZ2B block,GLS inh,G9a inh,HP1b chromo inh
CCOC(=O)c1sc2ccccc2c1S(=O)(=O)N1CCN(c2cc(C)ccc2C)CC1,-,0,0,0,0,0
Cc1[nH]c2ccccc2c1C(=O)C(=O)NC1CC(=O)N(c2cccc(F)c2)C1 (stereo unspecified),-,0,0,0,0,0
CCOC(=O)CN1C(=O)C2Cc3ccccc3CN2C1=S (stereo unspecified),0,0,0,0,20µM,?
CCOc1ccccc1NC(=O)Cn1c(=O)ccc2cc(S(=O)(=O)N3CCCC3)ccc21,-,0,0,0,0,0
COc1ccccc1NCC(=O)c1ccc(Cl)cc1,-,?,?,0,50µM,?
CCCC(=O)Nc1ccc(-c2nc3ncccc3o2)cc1C,-,0,0,0,0,0
O=C(NNS(=O)(=O)c1ccccc1)c1ccncc1,0,10µM,0,0,?,0
O=C(Nc1ccc(Br)cc1)c1cccc(C(=O)Nc2ccc(Br)cc2)c1,-,0,0,0,0,0
COc1ccccc1N1CCN(CCN(C(=O)c2ccc(I)cc2)c2ccccn2)CC1,-,-,-,-,21µM,-
Cc1cc(O)c(C=Nc2ccc(Cl)cn2)c(=O)o1,-,32µM,?,0,0[12.7 µM],0
Cc1ccc(C(=O)N(CCCN(C)C)c2nc3ccc(Cl)cc3s2)cc1C,-,?,-,0,71µM,0
O=C(NCc1cccnc1)/C(=C\c1ccc(-c2ccc(Br)cc2)o1)S(=O)(=O)c1ccccc1,0,?,?,0,14µM,0
Cc1c(C)c2ccc(OCC(=O)NCCCn3ccnc3)c(C)c2oc1=O,-,0,79µM,0,0,0
Fc1ccc(C2c3[nH]c4ccccc4c3CCN2CCCn2cccn2)cc1 (stereo unspecified),0,?,40µM,0,0,0
COCCCNC(=S)NNC(=S)NCCCOC,0,13µM,0,0,8.9µM,0
COc1ccc(OC)c(S(=O)(=O)Nc2cccc(-c3ccc(N4CCCCC4)nn3)c2)c1,-,?,0,0,3.55µM,?
COc1ccc(C2(c3ccc(OC)cc3)NC(=O)N(CC(=O)Nc3ccccc3C(F)(F)F)C2=O)cc1,-,0,0,0,79µM,0
CCOc1cc(C2C(C(=O)OC)=C(C)NC3=C2C(=O)c2ccccc23)cc(Br)c1OCC (stereo unspecified),-,13µM,10µM,0,10µM,0
Cc1ccc(S(=O)(=O)N(C)CCN(C)c2nc(-c3cccs3)nc3ccccc23)cc1,-,0,-,-,-,0
CC1=C(C(=O)Nc2ccc(C)c(C)c2)C2(CCCCCC2)OC1=O,-,0,0,0,0,0
CCOc1ccc(C2c3c(-c4ccc(C)cc4)n[nH]c3C(=O)N2c2ccc(Cl)cc2)cc1 (stereo unspecified),-,0,-,0,0,0
Cc1ccc(C)c(NC(=O)C(Sc2nnc(-c3cccs3)o2)c2ccccc2)c1 (stereo unspecified),0,0,0,0,79µM,?
CCCCC(=O)NC(c1ccc(N(CC)CC)cc1)c1ccc2cccnc2c1O (stereo unspecified),?,?,45µM,0,0,0
CC1CCCC(C)N1C(=O)COC(=O)CSc1ccc([N+](=O)[O-])cc1 (stereo unspecified),0,0,0,0,?,0
CCOc1ccc(-c2cn(-c3ccccc3OC)c(=S)[nH]2)cc1,-,0,0,0,?,0
SMILES,L3MBTL1 inh,JMJD2A Tudor,BAZ2B block,GLS inh,G9a inh,HP1b chromo inh
CCN1CCN(C(=O)c2cnn(-c3cccc(C)c3)c2C2CCN(C(=O)OC(C)(C)C)CC2)CC1,-,0,0,0,0,0
COC(=O)/C(=C\C(=O)c1ccccc1)Nc1ccc(OC)cc1,0,35.5µM,39.8µM,0,14.1µM,?
COc1ccc(C(=O)N2CCCC(Nc3ccc(C)c(C)c3)C2)cc1F (stereo unspecified),-,?,0,0,0,?
CCN(CCCNC(=O)c1ccc(Sc2ccc(Cl)cc2)c(NC(C)=O)c1)c1cccc(C)c1,-,?,?,0,13µM,?
O=C1C2C3C=CC(C3)C2C(=O)N1/N=C/c1ccc(-c2ccccc2[N+](=O)[O-])o1 (stereo unspecified),0,?,?,0,0,0
O=C(Nc1cc(=O)[nH]c2ncnn12)c1ccc(Cl)cc1Cl,0,79µM,0,0,8.9µM,0
COc1cccc(Oc2cc(Cl)nc(N)n2)c1,0,0,0,0,0,0
COc1cccc(-n2c(=O)c3cc(OC)c(OC)cc3n(CC(=O)Nc3ccc(F)cc3)c2=O)c1,-,0,0,0,0,0
COc1ccc(CNC(=O)C2CCN(S(=O)(=O)c3ccc4c(ccn4C)c3)CC2)cc1,-,0,0,0,0,0
O=C(NN1CCOCC1)c1ccccc1F,-,0,0,0,-,0
Cc1nn(C)c(C)c1CCNC(=O)Nc1cccc(Cl)c1C,-,0,0,0,0,0
COc1ccc(-n2nc(C(=O)NCC(=O)N3CCN(c4ccccc4)CC3)c3ccccc3c2=O)cc1OC,-,0,0,0,45µM,0
c1coc(C2=Nc3cccc4cccc(c34)N2)c1,0,0,?,0,40µM,?
Cc1ccc(NC(=O)C2CCCN(S(=O)(=O)c3ccc4c(c3)CCCC(=O)N4)C2)cc1N(C)C (stereo unspecified),-,0,0,0,0,0
COc1cccc(NC(=O)c2ccc(-c3ccc([N+](=O)[O-])cc3)o2)c1,0,0,0,0,?,0
Clc1cccc(CN2CCC3CC2c2cc(N4CCCCC4)ccc23)c1 (stereo unspecified),-,45µM,-,0,-,?
N#Cc1nc(COc2ccccc2F)oc1NCCCn1ccnc1,?,?,?,0,32µM,0
COc1ccc(S(=O)(=O)Nc2ccccc2C(=O)NCc2ccco2)cc1,0,0[11.4 µM],?,0,14.1µM,0
c1ccc(-c2nc(NCCCn3ccnc3)c3oc4ccccc4c3n2)cc1,0,?,45µM,0,18µM,0
CCc1c(C)sc(NC(=O)Cc2ccccc2C)c1C(=O)N1CCOCC1,-,0,0,0,35.5µM,?
Cc1ccc(CN2C(=O)c3ccccc3Sc3ccc(C(=O)NC4CCCCC4)cc32)cc1,-,0,0,0,0,0
Cc1cc(=O)[nH]c(SCC(=O)c2ccc(O)c(O)c2)n1,?,0,56.2µM,0,7.94µM,0
CCCCC(=O)Nc1ccc(C(=O)OCc2cc(=O)n3ccsc3n2)cc1,-,0,0,0,0,0
CC1CCN(C(=O)C(C)OC(=O)c2ccc(S(C)(=O)=O)c([N+](=O)[O-])c2)CC1 (stereo unspecified),-,0,-,-,-,0
CC1=C(C(=O)NCc2cccc(Cl)c2)C2(CCCCCC2)OC1=O,-,0,0,0,0,0
NS(=O)(=O)c1ccc(NC(=S)NNC(=O)c2ccc(Br)o2)cc1,-,0,0,0,8.9µM,0
